A short description of test [1]: qHTS assay to test for compound auto fluorescence at 535 nm (green) in HEK293 cells (AID 720680). Background: Quantitative high-throughput screening tests each substance at several concentrations.
The nature of test [2]: qHTS assay to test for compound auto fluorescence at 460 nm (blue) in HEK293 cell free culture (AID 720681). In outline: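 Blue fluorescence (Ex 405/Em 460 nm, triamterene-equivalent) was read immediately after pin transfer of compound or DMSO into medium (DMEM, 10% FBS) without cells.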
Test [3] in a line: qHTS assay to test for compound auto fluorescence at 535 nm (green) in HEK293 cell free culture (AID 720682). The gist of the method:
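No cells present: wells hold DMEM supplemented with 10% FBS, into which compound or vehicle is pinned. Green emission is then recorded (485 nm excitation, 535 nm emission) and scaled to fluorescein.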

A short description of test [4]: qHTS assay to test for compound auto fluorescence at 590 nm (red) in HepG2 cell free culture (AID 720684). In outline:
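Steps: dispense MEM/10% FBS medium, no cells; pin compound or DMSO vehicle; read red channel, Ex/Em 540/590 nm. Output given as Rose Bengal sodium equivalents.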

Test [5] in a line: qHTS assay to test for compound auto fluorescence at 460 nm (blue) in HepG2 cell free culture (AID 720685). In outline:
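Compound (23 nL) or DMSO pinned into cell-free MEM with 10% FBS; blue fluorescence read at 405/460 nm excitation/emission, expressed as auto-fluorescence equivalency to triamterene.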

A short description of test [6]: qHTS assay to test for compound auto fluorescence at 535 nm (green) in HepG2 cell free culture (AID 720686).
A short description of test [7]: qHTS assay to test for compound auto fluorescence at 460 nm (blue) in HepG2 cells (AID 720687). In outline: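 Blue-channel autofluorescence (Ex/Em 405/460 nm, triamterene-equivalent) was measured after 1 hr compound exposure at 37 C, 5% CO2. Cells were HepG2, plated overnight at 37 C in MEM plus 10% FBS.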
In test [8] the target is Glucocorticoid receptor (Homo sapiens) (UniProt P04150). The test can be described thus: qHTS assay to identify small molecule antagonists of the glucocorticoid receptor (GR) signaling pathway (AID 720692; active means well fitted inhibition curve with a large enough effect in the signal ratio in the repeat runs, not every such curve was filed as active; inconclusive means weak or mixed curves, or effect the other way; inactive means no such curve, though single readings can be large or run the other way; the % refers to the signal ratio; further: potency means the concentration at half of the fitted maximal effect). In outline: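 GR-bla HeLa cells (beta-lactamase reporter under glucocorticoid response element) were pre-plated 4 h at 37 C, treated with compounds plus 5 nM dexamethasone (final) for 18 h, then read by LiveBLAzer B/G FRET fluorescence after 2 h.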

Test [9] has the same target. Briefly: qHTS assay to identify small molecule agonists of the glucocorticoid receptor (GR) signaling pathway (AID 720691; active means well fitted activation curve with a large enough effect in the signal ratio in the repeat runs, not every such curve was filed as active; inconclusive means weak or mixed curves, or effect the other way; inactive means no such curve, though single readings can be large or run the other way; the % refers to the signal ratio; further: potency means the concentration at half of the fitted maximal effect). In outline: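 GR-bla HeLa cells (beta-lactamase reporter under glucocorticoid response element) were plated 4 h at 37 C/5% CO2, given compounds in DMSO, and incubated 18 h at 37 C. LiveBLAzer B/G FRET substrate was added for 2 h at room temperature, then fluorescence intensity read.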

Calls of active or inactive are those of the source. Unless noted, the call rests on the fitted dose curve; in most records, active means well fitted curve in the direction sought with a large enough effect in the repeat runs; inconclusive means weak or mixed curves; inactive means flat fitted curve, though single readings scatter.

Sequence of Glucocorticoid receptor (Homo sapiens) (P04150 whole entry, looked up): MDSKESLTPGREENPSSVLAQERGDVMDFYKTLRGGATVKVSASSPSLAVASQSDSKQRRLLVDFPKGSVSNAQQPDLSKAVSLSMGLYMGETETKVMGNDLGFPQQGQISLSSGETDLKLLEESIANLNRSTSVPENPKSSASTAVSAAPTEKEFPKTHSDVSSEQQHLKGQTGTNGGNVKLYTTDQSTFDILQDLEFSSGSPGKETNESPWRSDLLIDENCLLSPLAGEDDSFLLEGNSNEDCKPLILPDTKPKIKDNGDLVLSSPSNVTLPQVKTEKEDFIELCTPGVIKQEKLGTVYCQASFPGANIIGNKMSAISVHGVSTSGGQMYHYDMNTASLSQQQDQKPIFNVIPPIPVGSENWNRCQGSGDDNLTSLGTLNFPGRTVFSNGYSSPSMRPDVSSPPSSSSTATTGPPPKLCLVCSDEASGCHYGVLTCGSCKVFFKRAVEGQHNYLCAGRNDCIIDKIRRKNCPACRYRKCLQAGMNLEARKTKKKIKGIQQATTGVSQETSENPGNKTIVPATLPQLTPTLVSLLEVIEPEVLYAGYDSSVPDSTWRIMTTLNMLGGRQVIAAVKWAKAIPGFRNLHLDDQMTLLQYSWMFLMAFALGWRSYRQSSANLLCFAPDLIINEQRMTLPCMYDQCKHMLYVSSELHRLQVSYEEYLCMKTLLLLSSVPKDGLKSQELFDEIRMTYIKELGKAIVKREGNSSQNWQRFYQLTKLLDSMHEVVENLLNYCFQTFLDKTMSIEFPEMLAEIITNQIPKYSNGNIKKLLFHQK

On to `NC(=O)N(O)[C@@H]1COc2cc(OCc3ccccc3)ccc21`, for which the outcome in [1], in test [3], in test [4] and in [6] was inactive. The Potency entry in [2], in [5], in test [7] and in test [8] was “inactive” each time.

With `C[C@@H]1C[C@H]2[C@@H]3CCC4=CC(=O)C=C[C@]4(C)[C@@]3(F)[C@@H](O)C[C@]2(C)[C@H]1C(=O)CO`, the compound was called inactive in test [1], in test [3], in [4] and in test [6]. Besides, the Potency result in test [2], in test [5] and in test [7] was “inactive” in each case. In addition, in test [9], the Potency is 8.5 nM [inconclusive] (active).

Take `Cc1cc(C(=C2C=CC(=Nc3ccc(S(=O)(=O)O)cc3S(=O)(=O)O)C=C2)c2ccc(Nc3ccc(S(=O)(=O)O)cc3)cc2)ccc1N`: the outcome in test [1], in [3], in test [4] and in test [6] was inactive. Besides, the Potency result in test [2], in test [7] and in test [9] was “inactive” throughout.

As to `CC(=O)OCC(=O)[C@H]1CC[C@H]2[C@@H]3CCC4=CC(=O)CC[C@]4(C)[C@H]3CC[C@]12C`, the compound was called inactive in test [1], in test [3], in test [4] and in [6]. Also, the Potency entry in [2], in [5], in test [7] and in test [9] was “inactive” in each case. The Potency in test [8] is 0.848 µM (active).

As for `C=CC(=O)NCOCC(C)C`, the result in [1], in [3] and in test [6] was inactive. Also, the Potency result in test [2], in [5] and in test [7] was “inactive” in each case.

Turning to `CN1C(=O)CC(C)(c2ccccc2)C1=O` (centres undefined), the compound was classed as inactive in test [1], in test [3], in test [4] and in test [6]. The Potency entry in test [2], in test [5], in test [7], in test [9] and in test [8] was “inactive” throughout.

Regarding `Cc1cnc(C)c(C)n1`, the call in test [1], in test [3], in test [4] and in test [6] was inactive. Besides, the Potency result in test [2], in [5], in test [7], in test [9] and in test [8] was “inactive” in each case.

Regarding `CCOc1cc(N)c(Cl)cc1C(=O)NCC1CN(Cc2ccc(F)cc2)CCO1` (centres undefined), the result in test [1], in [3], in test [4] and in test [6] was inactive. Also, the Potency entry in test [2], in test [7], in test [9] and in test [8] was “inactive” throughout.

Take `COC(=O)Nc1nc2ccc(C(=O)c3cccs3)cc2[nH]1`: the call in [1], in test [3] and in test [4] was inactive. For the same compound, the Potency result in [2] and in test [7] was “inactive” throughout.

Regarding `CCCOCCOCCO`, the call in [1], in test [3], in test [4] and in [6] was inactive. The Potency entry in [2], in test [5], in [7], in test [9] and in [8] was “inactive” in each case.

For the compound `CC1CC(O)CC(C)(C)C1` (centres undefined), the call in [1] and in [3] was inactive. The Potency entry in test [2], in test [5], in test [7] and in test [8] was “inactive” throughout.

Take `Fc1c(F)c(F)c(Br)c(F)c1F`: the result in test [1], in [3] and in test [4] was inactive. Also, the Potency entry in [2], in test [5] and in test [7] was “inactive” in each case.

As to `C[C@]12CCC(=O)C=C1C=C[C@@H]1[C@@H]2CC[C@@]2(C)[C@H]1CC[C@@]21CCC(=O)O1`, the outcome in [1], in test [3], in test [4] and in test [6] was inactive. Further, the Potency entry in test [2], in [5], in [7] and in [9] was “inactive” each time. Further, the Potency in [8] is 10.7 µM (active).

The values above are taken from PubChem BioAssay (Tox21).
